An excerpt weighted towards active compounds, which were near 4.3% of everything screened.
FGF22 binding: FGF22 (human) thermal shift binding; 340,000 compounds, 1.5% hits; Q9HCT0; AID 651658; activity (Tm shift, normalised), % at 9.99 µM; recombinant FGF22 thermal shift, SYPRO orange fluorescence; percent of sucrose octasulfate shift, DMSO zero;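 active = mean Tm shift, scaled 0 neutral to 100 positive control, at about 1.3% or above, every replicate too, limit read from the data; inconclusive = no clear call, values can overlap the other calls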
Wnt bcat act: Wnt/beta-catenin pathway activation; Wnt/beta-catenin reporter cell assay, activator, plate reader; activation, % at 9.35 µM; 300,000 compounds, 1.2% hits; in the data active = activation above about 30%, passing the limit was not always enough; inconclusive = no clear call, values can overlap the other calls
MITF act: activators of MITF-driven TRPM1 promoter activity in SK-MEL-5 cells; 300,000 compounds, 0.75% hits; activation, % at 12.5 µM; AID 588334; SK-MEL-5 TRPM1-promoter luciferase, 24 h; % of positive control, neutral wells = 0;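 active = mean activation of at least 80% with every replicate also reaching 80%; inconclusive = mean reaches 80% but some replicate falls short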
SMARCA2 activ: activators of SMARCA2 function. AID 652017. activation, % at 9.1 µM. MG213 cells, MMTV-luciferase reporter, dexamethasone, overnight. 370,000 compounds, 1% hits; in the data active = activation above about 7.8%
esBAF inh: inhibitors of esBAF chromatin remodeling in mouse ES cells. Bmi1-luciferase knock-in reporter, 24 h; 100% = twice the neutral-well signal. reporter increase, % at 12.5 µM. 350,000 compounds, 2% hits; in the data active = activation above about 40%; inconclusive = no clear call, values can overlap the other calls;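 also: a rise in the Bmi1 reporter signal indicates esBAF inhibition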
MLL AF4-AF9 inh: blocks AF4 peptide binding to human AF9; P42568; AlphaScreen, biotin-AF4 peptide binding to FLAG-AF9; inhibition, % at 10 µM; 350,000 compounds, 0.47% hits;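 active = every replicate reaching a set inhibition limit, whatever the replicate mean, cut at about 25% in these data; inconclusive = mean inhibition reaches that limit but some replicates miss it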
Target sequence (P42568 whole entry, looked up): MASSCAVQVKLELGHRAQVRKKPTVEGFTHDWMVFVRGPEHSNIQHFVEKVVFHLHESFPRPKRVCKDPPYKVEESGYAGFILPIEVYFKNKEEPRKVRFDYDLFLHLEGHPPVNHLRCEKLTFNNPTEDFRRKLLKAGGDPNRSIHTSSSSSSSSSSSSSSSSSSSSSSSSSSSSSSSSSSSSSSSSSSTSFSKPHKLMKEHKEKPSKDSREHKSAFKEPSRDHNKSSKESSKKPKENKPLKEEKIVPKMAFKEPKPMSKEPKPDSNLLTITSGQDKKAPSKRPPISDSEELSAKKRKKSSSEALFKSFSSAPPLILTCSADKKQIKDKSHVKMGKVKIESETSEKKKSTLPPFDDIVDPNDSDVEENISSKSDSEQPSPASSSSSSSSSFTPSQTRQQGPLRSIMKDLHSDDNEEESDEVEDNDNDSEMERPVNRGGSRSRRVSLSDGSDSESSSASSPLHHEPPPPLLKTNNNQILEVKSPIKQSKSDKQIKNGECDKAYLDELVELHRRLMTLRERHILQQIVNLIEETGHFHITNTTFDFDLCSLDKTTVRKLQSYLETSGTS
Hits are given with their value; . = inactive; ? = inconclusive; / = no result shown.

SMILES | FGF22 binding | Wnt bcat act | MITF act | SMARCA2 activ | esBAF inh | MLL AF4-AF9 inh
CCc1ccc2oc(C(=O)Nc3nonc3C)c(C)c2c1 | . | 44 | . | . | 78 | .
CCOc1cccc2cc(-c3csc(NC(=O)CCC(=O)NCCN4CCCCC4C)n3)c(=O)oc12 (stereo unspecified) | . | . | 109.9 | 7.9 | . | .
CC#CC(=O)N1CCC(C(=O)Nc2ccc(Oc3ccccc3)nc2)CC1 | . | . | . | . | 41 | .
COc1ccc(NC(=O)N(C)C[C@@H]2Oc3ccc(NS(=O)(=O)c4cn(C)cn4)cc3C(=O)N([C@@H](C)CO)C[C@@H]2C)cc1 | . | / | / | / | . | .
Cc1ccccc1OS(=O)(=O)c1cn(C)c(=O)n(C)c1=O | 43.3 | . | . | . | / | .
C[C@@]12C(=O)N(c3ccc(Br)cc3)C(=O)N1[C@@H]1c3ccccc3OC[C@@H]1[C@H]2c1ccccc1 | 1.5 | . | . | . | . | .
COc1cc(/C=N/O)ccc1OCc1ccccc1Cl | . | . | 96.0 | . | . | .
C[C@@H]1CN([C@H](C)CO)C(=O)Cc2cc(NC(=O)CCC(F)(F)F)ccc2O[C@@H]1CN(C)S(=O)(=O)c1cccs1 | . | / | / | / | . | .
CC(C)CCNC(=O)COc1cccc2c1OC(C)(C)C2 | 43 | . | . | . | / | .
CC(C)CC#Cc1ccc2c(c1)O[C@@H](CN(C)S(=O)(=O)c1cccc(F)c1)[C@@H](C)CN([C@@H](C)CO)S2(=O)=O | . | / | / | / | . | .
CCN(Cc1cnn(C)c1)C(=O)c1cc(COc2ccc3c(c2)CCCC3)on1 | . | . | . | . | 46 | .
CC1=C(C(=O)OCC2CCCO2)C(c2coc3ccc(C)cc3c2=O)C2=C(CCCC2=O)N1 (stereo unspecified) | 64 | . | . | . | . | .
CCNC(=O)Nc1ccc2c(c1)C(=O)N(C)[C@@H]1CC[C@H](CC(=O)NCCN3CCCC3)O[C@H]1CO2 | . | / | / | / | . | /
COc1ccc(C(=O)NOCc2ccccc2)cc1 | . | . | . | . | . | .
COc1ccc2cc3cc(C(=O)NCC4CCCO4)oc3nc2c1 (stereo unspecified) | / | . | . | . | 54.6 | /
Cc1cc(C(=O)Nc2ccc3c(c2)C(=O)N(C)[C@@H]2CC[C@@H](CC(=O)N[C@@H](C)c4ccccc4)O[C@@H]2CO3)no1 | . | / | / | / | . | .
O=c1c2[nH]c3cccc(Cl)c3c2ncn1CCN1CCCCC1 | / | . | . | . | . | /
C[C@@H]1CN([C@@H](C)CO)C(=O)c2cccc(NC(=O)CCCCCC(=O)Nc3ccccc3N)c2O[C@@H]1CN(C)C | . | / | / | / | / | .
Nc1[nH]ncc1N=Nc1ccc(Cl)cc1 | / | / | . | . | 47.3 | /
CCOC(=O)C1(CCOC)CCN(Cc2ccncc2)CC1 | 43 | . | . | . | / | .
c1ccc(CN2CCC(=NNc3nc4ccccc4[nH]3)CC2)cc1 | . | / | . | . | . | 34
CNC[C@H]1Oc2ccc(NC(=O)C3CC3)cc2C(=O)N([C@H](C)CO)C[C@H]1C | . | / | / | / | . | .
CN(Cc1cnn(C)c1)C(=O)c1cc(COc2c(F)cccc2F)on1 | . | / | . | . | 47 | .
O=C(/C=C/c1c[nH]c2ccccc12)c1ccccc1 | / | / | . | . | / | /
Cc1ccc(/C=N/Nc2ccc(Cl)nn2)cc1 | . | 37.4 | 95.1 | . | / | .
SMILES | FGF22 binding | Wnt bcat act | MITF act | SMARCA2 activ | esBAF inh | MLL AF4-AF9 inh
C[C@H](CO)N1C[C@H](C)[C@@H](CN(C)C(=O)Cc2cccnc2)Oc2ncc(C3=CCCCC3)cc2C1=O | . | / | / | / | . | .
Cc1ccc(CN2CCN(Cc3cnc(C)s3)CC2CCO)o1 (stereo unspecified) | 44 | . | . | . | / | .
O=C(O)c1cc(N/N=C/C=C/c2ccccc2)ccc1Cl | / | . | ? | . | 90 | .
O=C(CCNC(=O)c1ccco1)Nc1nc(-c2ccccc2)cs1 | . | . | / | . | 53 | .
O=C(Nc1ccc(NC(=O)c2ccccc2Br)cc1)c1ccccc1 | . | . | . | . | 42.2 | .
Cc1noc(C)c1S(=O)(=O)Nc1ccc2c(c1)C(=O)N([C@H](C)CO)C[C@H](C)[C@@H](CN(C)Cc1ccc(Cl)c(Cl)c1)OCCCC[C@H](C)O2 | / | / | / | / | / | .
CC(=O)N1CCN(c2ccc(NCc3ccc(F)cc3)cc2)CC1 | . | . | . | . | . | .
Cc1ccc(N/C=C(/C#N)c2ccsc2)cc1 | / | / | . | . | 68 | /
NC(=O)c1c(NC(=O)c2ccccc2)sc2c1CCC2 | . | 65.0 | . | . | ? | .
NS(=O)(=O)c1ccc(N/N=C2/CCCCC2C2CCCCC2)c([N+](=O)[O-])c1 (stereo unspecified) | . | . | . | . | / | 30.0
C[C@@H]1CCCCO[C@@H](CN(C)S(=O)(=O)c2cccs2)[C@@H](C)CN([C@@H](C)CO)C(=O)c2cc(N(C)C)ccc2O1 | . | / | / | / | . | .
O=C(OCc1nc2ccsc2c(=O)[nH]1)c1ccccc1 | . | . | . | . | / | .
CN(C)c1ccc(C(=O)N=c2sccn2C)cc1[N+](=O)[O-] | . | . | . | . | 56 | .
C[C@H](CO)N1C[C@H](C)[C@H](CN(C)C(=O)C2CCC2)Oc2cc(C#CC3CC3)ccc2S1(=O)=O | . | / | / | / | . | .
COc1ccc(COCC23N=C4SCC(=O)N4[C@H](c4ccccc4O2)[C@H]3CO)cc1 | . | / | / | / | / | .
Cc1noc(C)c1COc1ccc(CC(=O)NCc2ccccc2)cc1 | . | . | . | . | / | .
CCN1CCSc2ccc(C(=O)NCc3ccccc3F)cc21 | . | . | . | . | . | 25.4
CCCCC(=O)N1CCN(c2nc3ccc(F)cc3s2)CC1 | . | . | . | . | . | .
O=C(O)c1ccc(N=c2oc3cc(O)ccc3cc2C(=O)NCc2ccccc2)cc1 | . | . | . | . | / | .
CCC(=O)Nc1ccc2c(c1)C(=O)N(C)[C@H]1CC[C@H](CC(=O)NCCOC)O[C@H]1CO2 | . | / | / | / | . | .
Cc1ncsc1C(=O)Nc1nc2c(s1)CC(C)CC2 (stereo unspecified) | / | 32.3 | . | . | . | /
C#CCOCCOCCOCCNc1nc(N2CCN(C(=O)[C@H](CCCCN)n3cc([C@@H](N)C(C)CC)nn3)CC2)nc(N2CCN(C(=O)[C@H](Cc3ccc(O)cc3)n3cc([C@@H](N)CC(C)C)nn3)CC2)n1 (stereo partly specified) | . | . | . | . | . | 30
Cc1ccc(NC(=O)Nc2ccc([N+](=O)[O-])cc2)nc1 | . | . | . | . | . | .
O=C(NCc1ccccc1)c1cc(-c2ccco2)on1 | . | . | . | . | 42.4 | .
C=CCn1c(Cc2cccs2)nnc1SCC(=O)Nc1ccc(OCc2ccccc2)cc1 | / | / | / | . | / | /
SMILES | FGF22 binding | Wnt bcat act | MITF act | SMARCA2 activ | esBAF inh | MLL AF4-AF9 inh
CC(C)Cc1nnc(NC(=O)CCC(=O)Nc2ccccc2)s1 | . | . | . | . | . | .
C[C@@H]1CN([C@@H](C)CO)C(=O)c2cc(-c3cccc(C#N)c3)cnc2O[C@@H]1CN(C)Cc1ccccc1 | . | / | / | / | . | .
Cc1cc(C)c2c(c1)/C(=N/Nc1ccc(S(N)(=O)=O)cc1[N+](=O)[O-])CCC2 | . | . | . | . | . | .
Cn1cccc1C(=O)NCCc1ccc(Cl)cc1 | . | . | 114.4 | . | 56.7 | .
CCCNC(=O)N(C)C[C@H]1Oc2ncc(Br)cc2C(=O)N([C@@H](C)CO)C[C@@H]1C | . | / | / | / | . | /
CCOC(=O)C(C)N1C(=O)S/C(=C/c2cc(C)n(-c3ccncc3)c2C)C1=O (stereo unspecified) | . | . | . | . | . | .

High-throughput results from PubChem BioAssay.
